FAK blocker: FAK kinase inhibitors, primary screen, biochemical | 0.84% of 97,000 active | AID 727, 2007 | Focal adhesion kinase 1 (Homo sapiens), Q05397 | inhibition, %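 (tested at 7 µM)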 | biochemical FAK kinase activity assay;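 further: 0% = DMSO and 100% = reference compound high control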
Mac1 fbg enh: enhancers of CD11b/CD18 adhesion to fibrinogen, primary screen, K562 cells, luminescence; Integrin beta-2 (Homo sapiens) + Integrin alpha-M (Homo sapiens), P05107+P11215; AID 1499, 2009; 0.07% of 93,000 active; activation, % at 10 µM; ATPlite luminescence;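 active means 10 µM primary screen giving 50% or more activity, confirmed by 40% or more on retest at that dose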
MMP13 inh: human MMP13 inhibitors, primary screen, biochemical, FRET peptide cleavage; MMP-13 fTHP FRET cleavage, Mca fluorescence; inhibition, % at 4 µM; 0.07% of 65,000 active; AID 570, 2006;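 active means inhibition above the mean of compound-free control plate wells plus 3 SD, cut at about 14% in these data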;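 further: 0% = DMSO wells and 100% = wells with reference MMP-13 inhibitor after basal subtraction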
Mac1 fbg inh: inhibitors of CD11b/CD18 adhesion to fibrinogen, primary screen, K562 cells, luminescence | 0.54% of 93,000 active | ATPlite luminescence; Mn2+ added to activate the integrin | AID 1497, 2009 | inhibition, % at 10 µM;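 active means primary inhibition of 50% or more at 10 µM, then 40% or more on retest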
FAK inh conf: FAK kinase inhibitors, retest, confirmation, biochemical; shares compounds with FAK blocker; FAK kinase biochemical inhibition assay; inhibition, % at 7 µM; 28% of 750 active; AID 794, 2007
An asterisk follows results filed as active. Most compounds without a hit are left out; they make up all but 1.1% or so of the library. Unless noted, no stated cut-off is given here; in the data, active means inhibition above about 19%; inactive means the rest.

Screening O=C(Nc1ccccc1N1CCCCC1)c1ccco1 returned FAK blocker 23.7* and FAK inh conf 9.1.
For CCN1CCc2c(sc(N)c2C#N)C1 the results were FAK blocker 26.2*, Mac1 fbg enh -3.1, MMP13 inh -15.1, Mac1 fbg inh 2.2 and FAK inh conf 18.8*.
CN=C1S/C(=C\c2cc(C)n(-c3ccccc3F)c2C)C(=O)N1C was read as FAK blocker 20.9*, Mac1 fbg enh -15.5, Mac1 fbg inh 97.3 and FAK inh conf 4.8.
For Cc1ccccc1-n1c(SCc2ccccn2)nc2n[nH]c(C)c2c1=N the results were FAK blocker 30.2*, Mac1 fbg enh 11.1, MMP13 inh -9.0, Mac1 fbg inh 2.6 and FAK inh conf 9.9.
For COc1cccc(CNC(=O)C(CCSC)NS(=O)(=O)c2ccc3c(c2)oc(=O)n3C)c1 (stereo not drawn) the results were FAK blocker -6.1, Mac1 fbg enh 2.5, MMP13 inh 4.7 and Mac1 fbg inh -31.7.
CCN1CCN(c2ccc(NC(=O)Cc3ccccc3)cc2)CC1 was read as FAK blocker 6.6, Mac1 fbg enh -1.4, MMP13 inh 3.5 and Mac1 fbg inh 3.5.
O=C(Cc1ccccc1)Nc1ccc(N2CCCC2)cc1 was read as FAK blocker 30.3*, Mac1 fbg enh 7.2, Mac1 fbg inh 3.1 and FAK inh conf 15.6.
`c1ccc2c(-c3ccncc3)c[nH]c2c1` gave FAK blocker 20.6*, Mac1 fbg enh -4.8, MMP13 inh 0.8, Mac1 fbg inh -13.7 and FAK inh conf 9.0.
COc1ccc(-c2coc3cc4oc(=O)cc(-c5ccccc5)c4cc23)cc1F was read as Mac1 fbg enh 62.0 and Mac1 fbg inh 18.7.
For COc1ccccc1CC(=O)Nc1ccc(-c2noc(COc3cccc(C)c3C)n2)cc1 the results were FAK blocker -3.4, Mac1 fbg enh -1.5 and Mac1 fbg inh 3.4.
For CCOC(=O)C1=C(C)NC2=C(C(=O)CCC2)C1c1cccs1 (stereo not drawn) the results were FAK blocker 1.2, Mac1 fbg enh 7.1, MMP13 inh -1.9 and Mac1 fbg inh -28.9.
Screening CCc1nc(SCC(=O)NNC(=O)C(C)C)c2ccccc2n1 returned FAK blocker 41.8*, Mac1 fbg enh 3.9, Mac1 fbg inh -10.2 and FAK inh conf 18.8.
For NC(=O)c1sc2nc3c(c(-c4cccs4)c2c1N)CCCC3 the results were MMP13 inh 1.8.
For CCc1nc(SCC(=O)NNC(=O)C2CCCCC2)c2ccccc2n1 the results were FAK blocker 35.5* and FAK inh conf 20.2*.
Cc1cc(S(=O)(=O)Nc2nc(CN3CCOCC3)nc3sc4c(c23)CCCC4)ccc1F was read as FAK blocker -2.6, Mac1 fbg enh -6.1 and Mac1 fbg inh 2.1.
For COc1ccc(-c2cc3ccccc3oc2=O)cc1NC(=O)c1ccc(Br)o1 the results were FAK blocker 65.1*, Mac1 fbg enh 16.7, MMP13 inh -34.1, Mac1 fbg inh -17.6 and FAK inh conf 59.5*.
For Cc1cc(C)cc(NC(=S)N2CCN(c3ncccn3)CC2)c1 the results were Mac1 fbg enh -6.2 and Mac1 fbg inh -4.1.
Screening Cc1cccc2nc(CSc3nnc4ccccn34)cn12 returned FAK blocker -0.4, Mac1 fbg enh 6.3 and Mac1 fbg inh -19.6.
For FC(F)(F)c1cc(C(F)(F)F)c2ccc(N3CCN(c4ccc(Cl)cc4)CC3)nc2n1 the results were FAK blocker 0.0.
For CCOC(=O)c1c(C)nc(C)c(C(=O)OCC)c1-c1ccc(Br)cc1 the results were Mac1 fbg enh -0.8 and Mac1 fbg inh -10.9.
For CCC(=O)Nc1nc2nc(-c3ccccc3)cc(-c3ccccc3)n2n1 the results were FAK blocker 23.8*, Mac1 fbg enh 2.8, Mac1 fbg inh -14.6 and FAK inh conf 7.7.
CCOc1ccc(C(=O)Nc2cccc(-c3cc4ccccc4oc3=O)c2)cc1[N+](=O)[O-] was read as FAK blocker 29.5* and FAK inh conf 12.5.
Screening COc1cccc(CNC(=O)C2CCCN(S(=O)(=O)c3c(C)n[nH]c3C)C2)c1 (stereo not drawn) returned FAK blocker 0.8, Mac1 fbg enh -2.5, MMP13 inh 1.1 and Mac1 fbg inh -4.0.

Screening results from PubChem.
